Most compounds without a hit are left out; they make up all but 11% or so of the library.
HTT ATP protect = protects HTT-Q103 PC12 cells, measured by ATP; PC12 HTT-Q103 induced, cytoprotection, ATP luminescence, 40 h; Potency, µM (doses to about 56.4 µM), for the others: cytoprotection (ATP increase), usual class: activators; hit rate 0.14% among 230,000; also: potency is read from the fitted curve at half-maximal effect; % of control where 0% means no effect; nearly all actives have a fitted effect of over 45% in size
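Compounds added alongside 100 nM tebufenozide, which induces toxic Q103 huntingtin exon 1-GFP in stable PC12 cells; surviving cells quantified by luminescent ATP measurement. Medium: phenol red-free DMEM, 5% equine and 5% calf serum.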
CBFb-RUNX1 inh = inhibitors of human CBF-beta and RUNX1 interaction; Q01196+Q13951; AlphaScreen CBFb-His/RUNX1-biotin binding, biochemical; Potency, µM (highest dose often 59.8 µM), for inactives: at the top dose activity, negative = inhibition, actives largely listed as inhibitors; 230,000 tested, under 10 active; AID 1477; also: % of control where 0% means no effect
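CBFb-His/RUNX1-biotin, 30 nM each, preincubated 20 min RT; compound 15 min RT; Ni + streptavidin beads 50 ng each, 90 min RT; AlphaScreen read.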
HttQ103 aggreg = mutant huntingtin aggregation inhibition | PC12 HttQ103-GFP aggregates, Acumen cytometry, 40 h | Potency, µM (titrated, usually from 46.1 µM), for inactives: at the highest dose activity change, negative = inhibition, usual class: inhibitors | hit rate 1.1% among 220,000 | AID 1688; also: potency is read from the fitted curve at half-maximal effect; % is scaled to controls: 0 for no effect and ±100 for the full control effect; nearly all actives have a fitted effect of over 60% in size
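Read-out: GFP aggregate count by laser scanning cytometer (488 nm excitation, 500-530 nm emission, 1–25 µm objects >6 SD above background). Cells: PC12, inducible HTTex1-Q103-GFP, 100 nM tebufenozide; compounds titrated.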
PNC inhibitor = perinucleolar compartment assembly inhibition; PC3M PTB-GFP, PNC prevalence imaging, 16 h; stronger effect = lower value; activity change (PNC), negative = inhibition, % at 10 µM; hit rate 3.1% among 140,000;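 active = readout at or below -70, meaning at least 70% loss of cells showing the perinucleolar compartment, a nuclear body marking cancer cells; inconclusive = readout between -30 and a set limit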;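 also: plate controls were DMSO wells for no effect and camptothecin positive control wells for full effect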
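Compounds are pinned in duplicate onto adhered PC3M cells stably expressing GFP-tagged PTB and incubated 16 h at 37 C. Cells are then fixed, nuclei stained with Hoechst, and PNC-positive cells counted.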
ALDH1A1 block = inhibitors of human aldehyde dehydrogenase 1A1 | P00352 | Purified ALDH1A1, NADH fluorescence, propionaldehyde substrate | Potency, µM (titrated, usually from 75.3 µM), for the others: top-dose activity, negative = inhibition, hits mostly inhibitors | hit rate 7.3% among 220,000 | AID 1030; active = well fitted inhibition curve with a large enough effect, not every such curve was filed as active; inconclusive = small, poorly fitted or top-dose-only effect, or another doubt; inactive = no such curve, though single readings can be large or run the other way;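 also: potency is read from the fitted curve at half-maximal effect; plate controls were no enzyme wells and a reference inhibitor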
Target sequence (P00352 whole entry, looked up): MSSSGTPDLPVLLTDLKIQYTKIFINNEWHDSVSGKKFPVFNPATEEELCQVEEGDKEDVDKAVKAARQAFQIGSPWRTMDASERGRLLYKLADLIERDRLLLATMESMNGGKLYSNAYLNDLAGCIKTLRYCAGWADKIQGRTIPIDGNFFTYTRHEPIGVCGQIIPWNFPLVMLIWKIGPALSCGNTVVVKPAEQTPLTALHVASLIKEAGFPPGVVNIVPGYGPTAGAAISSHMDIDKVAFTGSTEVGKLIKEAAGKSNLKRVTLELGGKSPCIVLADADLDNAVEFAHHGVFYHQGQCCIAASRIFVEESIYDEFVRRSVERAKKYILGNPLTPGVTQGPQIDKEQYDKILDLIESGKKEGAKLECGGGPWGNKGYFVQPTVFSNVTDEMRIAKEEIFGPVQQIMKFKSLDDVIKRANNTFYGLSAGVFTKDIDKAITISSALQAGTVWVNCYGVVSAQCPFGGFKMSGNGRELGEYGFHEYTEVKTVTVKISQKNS
HPGD block = HPGD (human) dehydrogenase inhibition; P15428; purified HPGD, NADH fluorescence kinetic, PGE2 substrate; Potency, µM, inactives show at the highest dose activity change, negative = inhibition, most hits filed as inhibitors; hit rate 4.3% among 150,000; AID 894; active = well fitted inhibition curve with a large enough effect, not every such curve was filed as active; inconclusive = small, poorly fitted or top-dose-only effect, or another doubt; inactive = no such curve, though single readings can be large or run the other way; also: potency is read from the fitted curve at half-maximal effect; % is scaled to controls: 0 for no effect and ±100 for the full control effect
Target sequence (P15428 whole entry, looked up): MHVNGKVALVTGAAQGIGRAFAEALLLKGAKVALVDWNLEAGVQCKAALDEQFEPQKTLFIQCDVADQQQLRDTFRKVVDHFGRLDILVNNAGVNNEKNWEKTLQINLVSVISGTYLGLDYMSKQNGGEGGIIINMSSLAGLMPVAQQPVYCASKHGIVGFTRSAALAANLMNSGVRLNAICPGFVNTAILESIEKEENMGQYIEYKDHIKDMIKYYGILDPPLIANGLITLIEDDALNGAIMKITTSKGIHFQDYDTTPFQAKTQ
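NADH formation kinetics: reaction with 30 uM PGE2 and 1 mM NAD+ (final), 20 nM enzyme, Tris-HCl pH 8 with Tween 20, after 15 min compound preincubation at room temperature. Fluorescence change, last versus first of five reads.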
Numbers without * were called inactive; [ ] = another dose, or the depositor's remark. Unless noted, calls follow the shape of the dose curve; as a rule, active = well fitted curve in the direction sought with a large enough effect; inconclusive = small, poorly fitted or top-dose-only effect, or another doubt; inactive = no such curve, though single readings can be large; an effect the other way counts as inactive or inconclusive.

`Cc1[nH]n(-c2ccccc2)c(=O)c1C=Nc1ccc(S(=O)(=O)Nc2nccs2)cc1` gave HTT ATP protect -47%, CBFb-RUNX1 inh -2%, HttQ103 aggreg -6% and ALDH1A1 block 13µM*.
O=C(O)Cn1nc(C(F)(F)F)c2c1CCCC2 was read as HTT ATP protect -15%, CBFb-RUNX1 inh 15%, HttQ103 aggreg 2% and ALDH1A1 block 9%.
For CCN(CC)CCCN1C=C2C(=O)C(C)(OC(=O)c3cccs3)C(=O)C=C2C=C1CCCC(=O)OC (configuration not stated) the results were HTT ATP protect 17%[10 µM], CBFb-RUNX1 inh -1%[13.1 µM], ALDH1A1 block 15%[13.5 µM] and HPGD block -1%.
Screening CCOC(=O)c1cccc(NC(=O)CCS(=O)(=O)c2ccc(Br)s2)c1 returned HTT ATP protect 4%, CBFb-RUNX1 inh -2%, HttQ103 aggreg -4%, PNC inhibitor inconclusive, ALDH1A1 block 11% and HPGD block 10%.
`CCc1ccc(/C=C2\SC(=S)N(CCC(=O)N3CCN(C)CC3)C2=O)cc1` gave HTT ATP protect 18µM*, CBFb-RUNX1 inh -13%, HttQ103 aggreg 12% and ALDH1A1 block inconclusive.
`Clc1ccc(-c2nnc(NCc3ccccc3)c3ccccc23)cc1` gave HTT ATP protect -12%[10 µM], CBFb-RUNX1 inh 4%, HttQ103 aggreg -5%, PNC inhibitor -25, ALDH1A1 block 22µM* and HPGD block 5.6µM*.
For CCCc1cc(=O)[nH]c(SCc2cc(=O)oc3cc(C)c(C(C)C)cc23)n1 the results were CBFb-RUNX1 inh -8%, HttQ103 aggreg -20%, PNC inhibitor -8, ALDH1A1 block inconclusive and HPGD block 16µM*.
`CC(C)C(=O)NC(=S)Nc1c(Cl)ccc2nsnc12` gave HTT ATP protect -6%[10 µM], CBFb-RUNX1 inh 7% and HttQ103 aggreg -14%[9.22 µM].
Screening CCC[C@H]1C[C@H](C(=O)N[C@@H]([C@H]2O[C@@H](SC)[C@@H](O)[C@@H](O)[C@@H]2O)[C@H](C)Cl)N(C)C1 returned HTT ATP protect inconclusive, CBFb-RUNX1 inh 10%[21.7 µM], HttQ103 aggreg 14%, ALDH1A1 block 11%[20.9 µM] and HPGD block -12%.
`CCOC(=O)n1c(=O)oc2cc(S(=O)(=O)N3CCCCC3)ccc21` gave HTT ATP protect 5%[0.074 µM], CBFb-RUNX1 inh 3%, HttQ103 aggreg -18%, PNC inhibitor -100*, ALDH1A1 block 1% and HPGD block -21%.
For O=C(CCl)N=c1sccn1Cc1cccc2ccccc12 the results were HTT ATP protect -215%, CBFb-RUNX1 inh -3%, HttQ103 aggreg inconclusive and ALDH1A1 block 20µM*.
`Cc1ccc(C2CC(c3cccc(Br)c3)Nc3nnnn32)cc1` (configuration not stated) gave HTT ATP protect 26%[10 µM], CBFb-RUNX1 inh -2%, HttQ103 aggreg inconclusive, PNC inhibitor inconclusive, ALDH1A1 block 18µM* and HPGD block -24%.
N/C(=N\OC(=O)c1ccc(Cl)cc1Cl)c1ccccc1 was read as HTT ATP protect -86%, CBFb-RUNX1 inh -1%, HttQ103 aggreg 2%, PNC inhibitor -9, ALDH1A1 block -5% and HPGD block 14µM*.
For CCc1cc2c(N[C@@H](Cc3c[nH]c4ccccc34)C(=O)O)ncnc2s1 the results were HTT ATP protect 20%[10 µM], CBFb-RUNX1 inh -5%, HttQ103 aggreg 0%, PNC inhibitor -25, ALDH1A1 block 1% and HPGD block -13%.
For CCCc1n(CC)c2ccccc2[n+]1CC(O)COC1CCCCC1 (configuration not stated) the results were HTT ATP protect -22%, CBFb-RUNX1 inh -1%, HttQ103 aggreg -10% and ALDH1A1 block inconclusive.
Screening COc1cc([C@H]2Oc3cc([C@H]4Oc5cc(O)cc(O)c5C(=O)[C@@H]4O)ccc3O[C@@H]2CO)ccc1O returned HTT ATP protect 10%, CBFb-RUNX1 inh 1%[21.7 µM], HttQ103 aggreg 15%, ALDH1A1 block 14µM* and HPGD block -24%.
Screening Cc1ccc(S(=O)(=O)CCNC(=O)Cc2ccccc2)cc1 returned CBFb-RUNX1 inh 3%, HttQ103 aggreg 4% and ALDH1A1 block 4%.
`O=S1(=O)CCN2C=Nc3sc4c(c3C2=N1)CCCC4` gave HTT ATP protect -3%[10 µM], CBFb-RUNX1 inh -9%, HttQ103 aggreg -12%, PNC inhibitor -6, ALDH1A1 block 8.9µM* and HPGD block -24%.
Screening COC(=O)Nc1ccc(Cl)c(Cl)c1 returned CBFb-RUNX1 inh 14%.
`Cc1ccc(CNC(=O)[C@H](C)[C@@H]2C[C@@]2(C)[C@@H](NC(=O)OCc2ccccc2)c2ccccc2)c(F)c1F` gave HTT ATP protect 8%, CBFb-RUNX1 inh 20%, ALDH1A1 block 2% and HPGD block -17%.
For CCN(C(=O)Cc1cccs1)c1nnc(-c2cc(OC)c(OC)c(OC)c2)s1 the results were HTT ATP protect -6%[10 µM], CBFb-RUNX1 inh 0%, HttQ103 aggreg 10%, PNC inhibitor -12, ALDH1A1 block inconclusive and HPGD block inconclusive.
Screening O=C(COC(=O)c1ccc2c(c1)OCO2)Nc1ncc(Cl)cc1Cl returned HTT ATP protect 5%[0.074 µM], CBFb-RUNX1 inh 8%, HttQ103 aggreg -19%, PNC inhibitor inconclusive, ALDH1A1 block 1% and HPGD block -19%.
`Cc1ccc(O)c(-c2cc(-c3ccccc3C)[nH]n2)c1` gave HTT ATP protect -38%, CBFb-RUNX1 inh 1%, HttQ103 aggreg 4%, PNC inhibitor 23, ALDH1A1 block 6% and HPGD block 22µM*.
Cc1csc2nc(CSc3nc4ccccc4o3)c(Br)n12 was read as HTT ATP protect -14%, CBFb-RUNX1 inh -1%, HttQ103 aggreg 3%, PNC inhibitor 16, ALDH1A1 block 22µM* and HPGD block 14µM*.
Screening CCC1CCCCN1S(=O)(=O)c1ccc(NC(=O)CSc2ncccc2C(=O)O)cc1 (configuration not stated) returned HTT ATP protect -13%, CBFb-RUNX1 inh 3%, HttQ103 aggreg 4%, PNC inhibitor -2, ALDH1A1 block inconclusive and HPGD block 14µM*.
`CCOc1ccc(C(=O)NCC(C)C)cc1` gave HTT ATP protect -19%, CBFb-RUNX1 inh 3%, HttQ103 aggreg 6%, PNC inhibitor 7, ALDH1A1 block 11% and HPGD block 18µM*.
CCN1CCN(C(c2cc(OC)c(OC)c(OC)c2)c2nnnn2C(C)C)CC1 (configuration not stated) was read as HTT ATP protect 17%, CBFb-RUNX1 inh 4%, HttQ103 aggreg 5%, PNC inhibitor inconclusive, ALDH1A1 block inconclusive and HPGD block -5%.
`CCn1c(=O)c(C(=O)CN(C)Cc2ccc(F)cc2)c(N)n(Cc2ccccc2)c1=O` gave HTT ATP protect -24%, CBFb-RUNX1 inh 4%, HttQ103 aggreg -16% and ALDH1A1 block -8%.
For Cn1c(=O)c2c(nc(CN3CCN(c4ccccc4F)CC3)n2CCN2CCOCC2)n(C)c1=O the results were HTT ATP protect -4%[10 µM], CBFb-RUNX1 inh 0%, HttQ103 aggreg 9%, PNC inhibitor -100*, ALDH1A1 block inconclusive and HPGD block -9%.
For CC(OC(=O)CCc1nc2ccccc2c(=O)[nH]1)C(=O)c1ccc(Br)cc1 (configuration not stated) the results were CBFb-RUNX1 inh -4%, HttQ103 aggreg inconclusive, PNC inhibitor inconclusive, ALDH1A1 block -6% and HPGD block -16%.
